# VP16 counter = VP16 counterscreen qHTS for inhibitors of ROR gamma transcriptional activity | Drosophila S2 Gal4-VP16 UAS-luciferase, luminescence, 20 h | Potency, µM (titrated, usually from 53.6 µM), for the others: at the highest dose activity, negative = inhibition, usual class: inhibitors | 310,000 tested, 3.5% active;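 also: Gal4-VP16 expression switched on by copper sulfate through the metallothionein promoter; potency is read from the fitted curve at half-maximal effect; nearly all actives have a fitted effect of over 50% in size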
# IL1B secr inh = qHTS for Inhibitors of Inflammasome Signaling: IL-1-beta AlphaLISA Primary Screen; THP-1 LPS/ATP IL-1B secretion, AlphaLISA, 16 h; stronger effect = lower value; activity change, % at 57.5 µM; 360,000 tested, 4.7% active; AID 743279, 2014; in the data active = activity change below about -50%; inconclusive = mostly about -30% to -49%
#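 Secreted IL-1B measured by AlphaLISA bead assay after 16 h compound exposure of THP-1 cells; compounds (final up to 57.5 uM) added 1 h before LPS (250 ng/mL) and ATP (1.25 mM) stimulation; lower signal means less secretion.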
# TDP1 cell CPT = qHTS for Inhibitors of human tyrosyl-DNA phosphodiesterase 1 (TDP1): qHTS in cells in presence of CPT; chicken DT40 Tdp1-/-;hTDP1 cells + 20 nM CPT, ATP luminescence, 48 h; Potency, µM (series often up to 46.2 µM), for the others: at the top dose activity change, negative = growth inhibition, hits mostly inhibitors; 420,000 tested, 12% active; also: potency is read from the fitted curve at half-maximal effect; nearly all actives have a fitted effect of over 55% in size
#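 Chicken DT40 Tdp1-/- cells stably complemented with human TDP1 were seeded at 400 cells/well in medium containing 20 nM camptothecin, exposed to pin-transferred compounds, and grown at 37 °C for at least 48 hr. Viability was read as ATP luminescence.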
# TDP1 cell noCPT = qHTS for Inhibitors of human tyrosyl-DNA phosphodiesterase 1 (TDP1): qHTS in cells in absence of CPT. DT40 Tdp1-/- hTDP1 cells, no CPT, ATP luminescence, 48 h. Potency, µM (highest dose often 46.2 µM), for inactives: top-dose activity change, negative = growth inhibition, hits mostly inhibitors. 420,000 tested, 15% active; also: potency is read from the fitted curve at half-maximal effect; nearly all actives have a fitted effect of over 55% in size
#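 A cellular qHTS used chicken DT40 cells lacking endogenous Tdp1 but carrying stably transfected human TDP1. Compounds were applied without camptothecin, and cell growth kinetics were judged by ATP-dependent luminescence after ≥48 hr.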
# RORg inh = qHTS for inhibitors of ROR gamma transcriptional activity | Nuclear receptor ROR-gamma (Mus musculus), P51450 | Drosophila S2 Gal4-RORgamma UAS-luciferase reporter, 20 h | Potency, µM (series often up to 53.6 µM), for the others: at the top dose activity change, negative = inhibition, actives largely listed as inhibitors | 310,000 tested, 5.4% active | AID 2551, 2010; also: potency is read from the fitted curve at half-maximal effect; nearly all actives have a fitted effect of over 60% in size
# Target sequence (P51450 whole entry, looked up, the tested form may be a part): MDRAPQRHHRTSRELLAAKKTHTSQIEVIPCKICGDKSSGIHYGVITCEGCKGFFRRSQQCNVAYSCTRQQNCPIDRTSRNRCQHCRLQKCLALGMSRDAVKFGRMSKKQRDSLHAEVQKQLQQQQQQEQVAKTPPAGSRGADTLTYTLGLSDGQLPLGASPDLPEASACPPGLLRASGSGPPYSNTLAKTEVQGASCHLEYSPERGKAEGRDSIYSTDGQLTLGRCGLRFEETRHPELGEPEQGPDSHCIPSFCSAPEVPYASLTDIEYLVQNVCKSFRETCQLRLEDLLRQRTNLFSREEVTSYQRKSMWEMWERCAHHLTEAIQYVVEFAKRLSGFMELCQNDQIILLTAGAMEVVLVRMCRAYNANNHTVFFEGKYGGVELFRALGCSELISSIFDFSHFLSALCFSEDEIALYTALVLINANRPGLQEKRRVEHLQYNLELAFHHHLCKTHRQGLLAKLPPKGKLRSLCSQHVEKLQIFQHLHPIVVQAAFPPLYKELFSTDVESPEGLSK
#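 Stable Schneider cell line, Gal4 DNA-binding domain fused to ROR gamma, UAS-luciferase. Cmpd 1 hr RT → CuSO4 700 uM final → 20 hr RT → luciferase reagent 10 min → luminescence.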
# ELG1 repair inh = qHTS screen for small molecules that inhibit ELG1-dependent DNA repair in human embryonic kidney (HEK293T) cells expressing luciferase-tagged ELG1; HEK293T ELG1-luciferase reporter, luminescence, 16 h; DNA damage induced by 5-fluorouridine; Potency, µM (highest dose often 46.1 µM), without a hit: at the highest dose activity change, negative = inhibition, usual class: inhibitors; 330,000 tested, 2.3% active; AID 504467, 2011; also: potency is read from the fitted curve at half-maximal effect; nearly all actives have a fitted effect of over 55% in size
#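 Step one: seed 2,000 cells per well. Step two: pin-transfer compound or DMSO alongside 5-fluorouridine. Step three: incubate 16 hr, 37 °C, 5% CO2. Step four: add ONE-Glo, wait 30 min, read luminescence.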
# Active calls of the source: *; u = inconclusive; x = not tested or not shown; [ ] = another dose, or the depositor's remark. Compounds with a hit are over-represented: about 21% of the library has one in this group of screens. Unless noted, calls follow the shape of the dose curve; as a rule, active = well fitted curve in the direction sought with a large enough effect; inconclusive = small, poorly fitted or top-dose-only effect, or another doubt; inactive = no such curve, though single readings can be large; an effect the other way counts as inactive or inconclusive. % is scaled to controls: 0 for no effect and ±100 for the full control effect.
SMILES,VP16 counter,IL1B secr inh,TDP1 cell CPT,TDP1 cell noCPT,RORg inh,ELG1 repair inh
CCOc1ccc(CCNC(=O)Cn2ncc3c(=O)oc4ccc(C)cc4c32)cc1,x,x,1.9%,-2.7%,x,x
CCNc1nc(CC)nc2c1oc1ccccc12,1.5%,-2.5,-14.0%,-19.0%,-28.7%,-26.0%
Cc1ccc(OCC(=O)Nc2ccc3nc(SCC(=O)N4CCCC4)sc3c2)cc1C,x,x,-94.8%,23.1µM*,x,x
CCN(CC)S(=O)(=O)c1ccc(C(=O)NCCSc2c(-c3ccc(F)cc3)[nH]c3ccccc23)cc1,x,x,8.2µM*,6.51µM*,x,x
CC(=O)c1ccccc1-c1ccc2c(c1)CC(CNC(=O)Cc1c[nH]c3ccccc13)O2 (stereo not given),x,x,13.4%[9.04 µM],-10.2%,x,x
CCOC(=O)N1CCN(Cc2nc3cc([N+](=O)[O-])ccc3n2C)CC1,-0.4%,36.7,-1.3%,-17.8%,16.4%,0.0%
O=C(NCc1ccc2c(c1)OCO2)c1ccc2c(c1)N(Cc1ccccc1F)C(=O)c1ccccc1S2=O (stereo not given),x,x,-34.3%,20.6µM*,x,x
Cc1ccc(CNC(=O)COC(=O)c2cc(=O)[nH]c3ccccc23)cc1,x,5.6,4.1%,21.9%,x,u
Cc1nc2ccccn2c(=O)c1NC(=O)c1ccc(F)c(F)c1,x,x,1.4%,-21.4%,x,x
COc1ccc(Oc2nc(C)cc(C)c2C#N)cc1,25.1%,33.5,-20.6%,-5.4%,-10.8%,2.7%
O=C(CCN1C(=O)/C(=C/c2ccc(F)cc2)SC1=S)Nc1cccnc1,2.5%,-18.7,2.5%,-6.5%,15.6%,-2.9%
O=C(Nc1ccc(N2CCCC2)cc1)c1ccc2ccccc2c1,-2.1%,-5.3,0.5%,-16.9%,-5.6%,u
COc1ccc(C(C)=O)cc1CC(=O)Nc1ccc2c(c1)CCC2,-15.9%,24.4,-0.9%,-10.5%,18.9%,-14.5%
Cc1cccc(-n2c(C)nc3cc(C(=O)NC4CCCCCC4)ccc32)c1,x,x,13µM*,23.1µM*,x,x
CC1(C)Cc2c(sc3nc(NCCN4CCOCC4)n4ncnc4c23)CO1,1.0%,-19.3,-22.1%,u,u,-13.4%
CCOC(=O)c1cc(-c2ccc(OC)cc2)n(CCC(=O)NC2CCC(C)CC2)c1C (stereo not given),x,x,16.4µM*,23.1µM*,x,x
CCC1CN(C(=O)N2CCC(C(=O)NCCc3ccccc3)CC2)c2ccccc2O1 (stereo not given),0.1%,10.0,u,8.2µM*,1.5%,u
S=c1[nH]nc(C2COc3ccccc3O2)o1 (stereo not given),-0.4%,11.5,-7.6%,-20.5%,u,6.0%
COc1ccc(N(CC(=O)Nc2ccc3c(c2)OCCO3)S(=O)(=O)c2cccc(C)c2)cc1,x,-9.3,25.9µM*,u,x,-21.9%
NC(=O)c1cccnc1Oc1ccc(Cl)cc1,8.3%,-2.5,7.8%,-22.0%,1.4%,4.0%
CCCCC/C=C\C/C=C\CCCCCCCC(=O)NCCCC(=O)O,-0.9%,x,x,x,-15.0%,x
COc1ccnc(Oc2cccc(C(F)(F)F)c2)c1C(=O)N/C=N/OCc1ccccc1F,8.3%,-58.5*,u,20.6µM*,12.2%,u
CCN(CC)c1ccc(/C=C/c2ccnc3ccccc23)cc1,x,x,u,17.8µM*,x,x
COc1cccc(OCC(=O)N(Cc2nc(-c3ccc(Cl)cc3)no2)C(C)C)c1,4.7%,-5.8,8.2µM*,23.1µM*,-18.5%,6.4%
CC(C)Cn1cc(NC(=O)NCc2ccccc2Cl)c2ccccc2c1=O,x,x,u,18.4µM*,x,x
SMILES,VP16 counter,IL1B secr inh,TDP1 cell CPT,TDP1 cell noCPT,RORg inh,ELG1 repair inh
COc1ccc(-c2[nH]c3ccccc3c2SCCNC(=O)c2ccccc2)cc1,u,-1.2,13µM*,9.2µM*,u,16.4µM*
NS(=O)(=O)c1ccc(CCNC(=O)C2CCN(C(=O)Nc3ccccc3)CC2)cc1,x,-15.6,u,-0.6%,x,0.0%
COC(=O)c1cc(NC(=O)/C=C/c2ccccc2)ccc1O,-0.9%,x,x,x,20.5%,u
CCOc1ccccc1C(=O)Nc1cc(-c2nc3cccnc3s2)ccc1C,x,x,8.2µM*,5.17µM*,x,x
CC(OC(=O)CN1C(=O)c2ccccc2C1=O)C(=O)N(C)c1ccccc1 (stereo not given),x,10.8,-1.5%,-2.0%,x,1.8%
O=C(Nc1ccc(F)cc1F)Nc1ccc(F)cc1F,u,0.0,-29.9%,u,-3.4%,-0.8%
C[C@H](CO)N1C[C@H](C)[C@@H](CN(C)S(C)(=O)=O)Oc2ccc(NS(=O)(=O)c3cn(C)cn3)cc2C1=O,x,16.9,5.0%,1.0%,x,12.4%
COc1cccc(-n2c(CN3CCN(c4ccccc4)CC3)nc3ccc([N+](=O)[O-])cc3c2=O)c1,-7.4%,31.5,-20.8%,-23.2%,-6.3%[10 µM],18.4µM*
CCOc1ccc(C2C(C(=O)Nc3ccc(C)cc3C)=C(C)Nc3c(C(=O)Nc4ccc(C)cc4)cnn32)cc1OC (stereo not given),x,x,-12.9%,-6.4%,x,x
COc1cc2ccc(-c3ccc4ccccc4n3)cc2cc1OC,x,-3.6,u,6.51µM*,x,x
COc1ccc(OC(=O)c2nc(SCc3ccc(F)cc3)ncc2Cl)cc1,x,x,-14.3%,-12.0%,x,x
Cc1cccc(-c2cc3nc(-c4ccccc4)cc(=O)n3[nH]2)c1,u,0.6,23.1µM*,23.1µM*,u,u
CCOc1nc(C#N)nc(N(c2ccccc2)c2ccccc2)n1,x,x,1.1%,-7.3%,x,x
CCc1ccccc1-n1ncc(C(=O)Nc2ccc(OC)cc2)c1C,x,-65.1*,-6.8%,u,x,x
CN(C)c1ccc(-c2cncnc2NCCc2cnc[nH]2)cc1,3.3%,x,u,-22.5%,-10.1%,x
Cc1cccc2[nH]c3c(N4CC=C(c5ccc(F)cc5)CC4)ncnc3c12,u,-91.7*,13µM*,14.6µM*,-10.5%,11.6µM*
